We go through 40 molecules from the supplement of paper PMC13380429.

Molecules are shown by their SMILES.

The test relates to Vero E6 infected with SARS-CoV-2. The test is described as follows: morphology score (similarity to uninfected cells); higher = more like uninfected cells. The settings on record: 24 h.
In turn, `CCCCC(=O)O[C@H]1CC[C@H]2[C@@H]3CCc4cc(O)ccc4[C@H]3CC[C@]12C` (10 µM) yielded a morphology score of -0.00932.

On to `COc1ccc(F)c(F)c1C(=O)c1cnc(NC2CCN(S(C)(=O)=O)CC2)nc1N` (10 µM), for which the morphology score is -0.352.

`NS(=O)(=O)OC[C@@H]1C[C@@H](n2ccc3c(N[C@H]4CCc5ccccc54)ncnc32)C[C@@H]1O` [pevonedistat] (0.833333 µM) displayed a morphology score of -0.404. Consider `O=C(O[C@H]1CN2CCC1CC2)N(Cc1cc(F)c(F)c(F)c1)c1cccc(F)c1` [tarafenacin] (10 µM), for which the morphology score amounted to 0.371. Under `Cc1nccc2[nH]c(=O)ccc12` [medorinone] (10 µM) stands 0.145; under `CC(CN1c2ccccc2Sc2ccccc21)N(C)C` (stereo not given) [promethazine] (10 µM), 0.528. To `C[C@]12C=CC(=O)C=C1CC[C@@H]1[C@@H]2CC[C@]2(C)OC(=O)CC[C@@H]12` [Testolactone] (10 µM) belongs 0.176; to `C[C@@H](N)[C@@H](O)c1ccccc1` [1S,2R-phenylpropanolamine] (10 µM), -0.131; to `Cc1ccc(C(=O)Nc2cccc(C(F)(F)F)c2)cc1Nc1nc(-c2cccnc2)nc2c1cnn2C` (10 µM), -0.0613. To `CCCN1CCC[C@@H]2Cc3n[nH]cc3C[C@H]21` [quinpirol-(-)] (10 µM) belongs 0.203; to `O=c1[nH]c(=O)n([C@H]2C[C@H](O)[C@@H](CO)O2)cc1F` [floxuridine] (0.833333 µM), -0.065. `OC[C@H]1O[C@@H](n2cnc3c(NC4CCCC4)ncnc32)[C@H](O)[C@@H]1O` [N6-cyclopentyladenosine] (10 µM) returned a morphology score of -0.0139.

The molecule `CN1CCCN=C1COC(=O)C(O)(c1ccccc1)C1CCCCC1` (stereo not given) [oxyphencyclimine] (10 µM) returned a morphology score of 0.0243.

Molecule `CCn1cc(C(=O)O)c(=O)c2ccc(-c3ccncc3)cc21` [rosoxacin] (10 µM) showed a morphology score of 0.148. To `O=C1NC(c2ccccc2)(c2ccccc2)C(=O)N1COP(=O)(O)O` [fosphenytoin] (10 µM) belongs -0.197. Turning to `CCCC(=O)OCOC(=O)C1=C(C)NC(C)=C(C(=O)OC)C1c1cccc(Cl)c1Cl` (stereo not given) [cleviprex] (10 µM), the morphology score came out at 0.0656. Under `Cc1ccc(Oc2ccccc2-c2csc(N=C3NCCCN3)n2)c(C)c1` [abafungin] (10 µM) stands 0.0754; under `CC(C)C(=O)c1c(C(C)C)nn2ccccc12` [ibudilast] (10 µM), 0.0924; under `C/C(=N\NC(=S)N1CCC1)c1ccccn1` (0.833333 µM), 0.0268. In turn, `CC(C)c1ccc(CC(=O)N2CCC[C@@H](c3cccc(OC(C)(C)C(=O)O)c3)C2)cc1` (10 µM) displayed a morphology score of 0.109. Under `c1ccc(CCCCN2CCC(c3ccccc3)CC2)cc1` (10 µM) stands 0.286.

The molecule `[Cl][Ti][Cl].c1cc[cH-]c1.c1cc[cH-]c1` [titanocene-dichloride] (10 µM) returned a morphology score of 0.163.

Turning to `COc1cccc(C(=O)CCN[C@@H](C)[C@H](O)c2ccccc2)c1` [oxyfedrine] (10 µM), the morphology score is 0.217. To `NNC(=O)c1ccncc1` [isoniazid] (10 µM) belongs -0.115; to `O=C(Oc1cc(S(=O)(=O)c2ccccc2)ccc1[N+](=O)[O-])c1ccc(Cl)cc1` (10 µM), 0.245; to `C#CC[C@H](c1nc2cc(Cl)ccc2c(=O)n1Nc1ccccc1)N(CCCN)C(=O)c1cccc(Cl)c1F` (0.833333 µM), -0.0173. To `COc1ccc(CN2CCN(C(c3ccc(F)cc3)c3ccc(F)cc3)CC2)c(OC)c1OC` [lomerizine] (10 µM) belongs 0.0043; to `O=C1CCC[C@@H]2[C@H]3C[C@@H](CN12)[C@@H]1CCCCN1C3` [lupanine] (10 µM), -0.065. Under `COc1ccc(C(=O)NCc2cccnc2)cc1C(=O)NCc1cccnc1` [picotamide] (10 µM) stands -0.08. In turn, `Cc1cn(C[C@H](N)C(=O)O)c(=O)n(Cc2ccsc2C(=O)O)c1=O` (10 µM) came in with a morphology score of -0.0699. Molecule `O=C1CS[C@@H](c2ccccc2Cl)c2cc(Cl)ccc2N1` (racemic) (10 µM) registered a morphology score of 0.245. To `CCCN1C[C@H](CSC)C[C@@H]2c3cccc4[nH]cc(c34)C[C@H]21` [pergolide] (10 µM) belongs 0.343; to `CC(=O)N(OCc1ccccc1)[C@@H]1c2cc(C#N)ccc2OC(C)(C)[C@H]1O` (10 µM), 0.159. Under `CCOC(=O)[C@H](CCc1ccccc1)N[C@@H](C)C(=O)N1Cc2cc(OC)c(OC)cc2C[C@H]1C(=O)O` [moexipril] (10 µM) stands 0.183; under `NCCCC[C@H](NC(=O)[C@@H](Cc1cc(Br)c(O)c(Br)c1)NC(=O)N1CCC(N2Cc3ccccc3NC2=O)CC1)C(=O)N1CCN(c2ccncc2)CC1` (10 µM), 0.0352; under `N=C(N)c1ccc(N2CCN(C3CCN(CC(=O)O)CC3)CC2)cc1` (10 µM), -0.0825. Under `Cc1ncc(OC[C@@]2(c3cccc(F)c3)C[C@H]2C(=O)Nc2ccc(F)cn2)c(C)n1` [lemborexant] (10 µM) stands 0.0108; under `N[C@H]1C(O)O[C@H](CO)[C@@H](O)[C@@H]1O` (mixture of isomers) [glucosamine] (10 µM), -0.0432; under `Cn1nc(-c2ccc(C(F)(F)F)cc2)nc2c(=O)n(C)c(=O)nc1-2` [walrycin-B] (0.833333 µM), 0.4. The molecule `CN(C)CC[C@@H](c1ccc(Cl)cc1)c1ccccn1` [chlorphenamine] (10 µM) came in with a morphology score of 0.0978.
